Data on 6 compounds can be found in ChEMBL document CHEMBL1961873, “Compounds: GSK PKIS; Assays: Nanosyn kinase panel” (2012).

A word on the inhibition: it is the drop in the measured response relative to a control, in per cent.

SMILES strings stand for the structures.

The target of experiment [1] is T1, 3-phosphoinositide-dependent protein kinase 1 (Homo sapiens) (UniProt O15530).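 Further: values are mean inhibition of PDK1.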
T1 sequence (whole entry): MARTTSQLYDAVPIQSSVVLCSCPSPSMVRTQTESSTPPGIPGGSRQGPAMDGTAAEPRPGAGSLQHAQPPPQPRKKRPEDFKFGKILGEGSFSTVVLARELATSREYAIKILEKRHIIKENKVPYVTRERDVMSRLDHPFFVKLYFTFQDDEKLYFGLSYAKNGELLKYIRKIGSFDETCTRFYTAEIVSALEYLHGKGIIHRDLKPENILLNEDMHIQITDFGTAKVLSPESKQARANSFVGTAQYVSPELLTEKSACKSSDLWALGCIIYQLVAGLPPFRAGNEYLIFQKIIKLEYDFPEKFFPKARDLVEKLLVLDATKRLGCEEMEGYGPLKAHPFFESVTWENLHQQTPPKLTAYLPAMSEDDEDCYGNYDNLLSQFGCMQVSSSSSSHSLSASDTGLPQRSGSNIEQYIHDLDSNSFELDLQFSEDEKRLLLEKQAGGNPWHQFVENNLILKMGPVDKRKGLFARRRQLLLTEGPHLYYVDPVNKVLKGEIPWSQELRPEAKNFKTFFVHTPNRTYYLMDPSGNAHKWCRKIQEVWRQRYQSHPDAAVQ
The note with it: at 0.1 µM.

Experiment [2] deals with cAMP-dependent protein kinase catalytic subunit alpha (Homo sapiens) (UniProt P17612). The note with it: at 0.1 µM.
The target is the same in experiment [3]. The note with it: at 1 µM.
Experiment [4] addresses Protein kinase C alpha type (Homo sapiens) (UniProt P17252). The note with it: at 0.1 µM.
The target is the same in experiment [5]. The note with it: at 1 µM.
Experiment [6] addresses Protein kinase C beta type (Homo sapiens) (UniProt P05771). The note with it: at 0.1 µM.
For experiment [7] the target is unchanged. The note with it: at 1 µM.
In experiment [8] the target is Protein kinase C eta type (Homo sapiens) (UniProt P24723). The note with it: at 0.1 µM.
Chain of Protein kinase C eta type (Homo sapiens) (P24723 whole entry): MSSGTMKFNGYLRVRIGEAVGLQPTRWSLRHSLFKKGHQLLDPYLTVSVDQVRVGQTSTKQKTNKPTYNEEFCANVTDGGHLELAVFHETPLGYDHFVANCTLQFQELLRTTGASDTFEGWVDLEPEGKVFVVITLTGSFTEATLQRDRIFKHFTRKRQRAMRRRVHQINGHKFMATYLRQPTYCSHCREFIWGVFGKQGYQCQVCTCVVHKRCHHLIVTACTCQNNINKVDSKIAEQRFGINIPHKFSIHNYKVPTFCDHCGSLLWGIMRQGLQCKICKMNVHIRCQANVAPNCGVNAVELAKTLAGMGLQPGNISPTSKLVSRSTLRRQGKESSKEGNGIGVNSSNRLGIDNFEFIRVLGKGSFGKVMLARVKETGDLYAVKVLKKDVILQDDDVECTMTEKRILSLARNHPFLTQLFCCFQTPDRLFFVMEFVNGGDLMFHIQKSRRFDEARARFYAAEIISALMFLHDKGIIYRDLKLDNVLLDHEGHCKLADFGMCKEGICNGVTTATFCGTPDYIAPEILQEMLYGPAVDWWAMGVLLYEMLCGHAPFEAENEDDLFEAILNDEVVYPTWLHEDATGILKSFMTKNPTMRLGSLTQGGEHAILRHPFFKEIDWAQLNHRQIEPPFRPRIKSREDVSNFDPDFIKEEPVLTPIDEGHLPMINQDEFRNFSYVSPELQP
The target is the same in experiment [9]. The note with it: at 1 µM.
The target in experiment [10] is Protein kinase C gamma type (Homo sapiens) (UniProt P05129). The note with it: at 0.1 µM.
Experiment [11] shares this target. The note with it: at 1 µM.
Experiment [12] addresses T2, Protein kinase C iota type (Homo sapiens) (UniProt P41743).
T2 sequence (whole entry): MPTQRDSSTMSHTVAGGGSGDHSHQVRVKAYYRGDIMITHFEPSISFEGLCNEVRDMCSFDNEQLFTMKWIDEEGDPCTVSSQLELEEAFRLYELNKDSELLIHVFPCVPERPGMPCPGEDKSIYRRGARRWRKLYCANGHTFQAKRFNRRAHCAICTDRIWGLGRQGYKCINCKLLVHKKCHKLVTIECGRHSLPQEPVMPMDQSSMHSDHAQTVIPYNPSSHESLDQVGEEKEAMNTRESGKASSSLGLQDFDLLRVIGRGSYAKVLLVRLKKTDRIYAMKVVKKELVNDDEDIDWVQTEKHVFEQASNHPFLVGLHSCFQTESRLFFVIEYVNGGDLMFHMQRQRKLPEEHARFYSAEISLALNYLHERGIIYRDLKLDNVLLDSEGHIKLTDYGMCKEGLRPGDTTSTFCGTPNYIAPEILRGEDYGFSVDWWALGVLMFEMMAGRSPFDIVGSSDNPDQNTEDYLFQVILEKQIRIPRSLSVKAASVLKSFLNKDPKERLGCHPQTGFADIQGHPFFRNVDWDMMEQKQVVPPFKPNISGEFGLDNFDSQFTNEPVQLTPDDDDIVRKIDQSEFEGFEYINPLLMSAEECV
The note with it: at 0.1 µM.

Experiment [13] addresses T2, Protein kinase C iota type (Homo sapiens). The note with it: at 1 µM.
For experiment [14], the target named is Protein kinase C theta type (Homo sapiens) (UniProt Q04759). The note with it: at 0.1 µM.
Chain of Protein kinase C theta type (Homo sapiens) (Q04759 whole entry, looked up): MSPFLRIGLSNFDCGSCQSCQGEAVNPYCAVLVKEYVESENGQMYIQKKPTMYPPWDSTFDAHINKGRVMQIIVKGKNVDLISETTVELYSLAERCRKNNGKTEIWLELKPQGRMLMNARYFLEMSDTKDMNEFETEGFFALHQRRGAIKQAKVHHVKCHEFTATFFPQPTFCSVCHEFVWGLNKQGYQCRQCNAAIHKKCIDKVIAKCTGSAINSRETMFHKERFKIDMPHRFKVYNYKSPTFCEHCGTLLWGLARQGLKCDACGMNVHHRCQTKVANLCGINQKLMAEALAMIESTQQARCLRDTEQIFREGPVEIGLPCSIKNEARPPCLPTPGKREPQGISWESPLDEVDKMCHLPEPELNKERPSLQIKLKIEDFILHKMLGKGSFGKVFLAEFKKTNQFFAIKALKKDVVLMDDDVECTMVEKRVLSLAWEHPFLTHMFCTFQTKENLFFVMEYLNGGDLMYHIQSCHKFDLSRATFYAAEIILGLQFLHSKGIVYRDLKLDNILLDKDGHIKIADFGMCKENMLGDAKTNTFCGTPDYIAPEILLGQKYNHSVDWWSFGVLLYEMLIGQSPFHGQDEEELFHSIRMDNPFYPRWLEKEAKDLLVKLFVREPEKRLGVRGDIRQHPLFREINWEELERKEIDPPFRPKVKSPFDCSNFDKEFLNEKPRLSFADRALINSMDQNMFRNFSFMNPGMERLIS
For experiment [15] the target is unchanged. The note with it: at 1 µM.
In experiment [16] the target is Protein kinase C beta type (Homo sapiens) (UniProt P05771). The note with it: at 0.1 µM. This is another data set of the same source.
Chain of Protein kinase C beta type (Homo sapiens) (P05771 2-671 limits assumed): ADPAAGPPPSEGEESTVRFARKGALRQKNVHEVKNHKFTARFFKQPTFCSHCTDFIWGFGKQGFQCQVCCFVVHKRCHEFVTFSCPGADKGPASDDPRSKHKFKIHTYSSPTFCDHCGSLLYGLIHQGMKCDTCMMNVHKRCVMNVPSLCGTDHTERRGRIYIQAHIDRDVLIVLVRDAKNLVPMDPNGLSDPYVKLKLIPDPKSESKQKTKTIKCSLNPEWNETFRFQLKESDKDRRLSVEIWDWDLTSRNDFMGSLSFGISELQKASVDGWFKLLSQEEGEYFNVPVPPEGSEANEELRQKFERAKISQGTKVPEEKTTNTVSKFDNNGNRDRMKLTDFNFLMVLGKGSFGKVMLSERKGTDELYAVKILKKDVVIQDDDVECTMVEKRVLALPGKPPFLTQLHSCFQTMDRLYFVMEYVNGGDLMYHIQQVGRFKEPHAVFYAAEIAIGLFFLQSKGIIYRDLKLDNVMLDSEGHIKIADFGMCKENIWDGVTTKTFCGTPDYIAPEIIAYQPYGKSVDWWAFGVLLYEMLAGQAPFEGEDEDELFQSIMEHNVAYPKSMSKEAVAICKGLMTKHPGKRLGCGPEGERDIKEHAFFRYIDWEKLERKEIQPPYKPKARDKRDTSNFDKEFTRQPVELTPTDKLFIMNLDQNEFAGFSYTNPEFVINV
Experiment [17] has the same target. The note with it: at 1 µM. This is another data set of the same source.
The target in experiment [18] is T3, Serine/threonine-protein kinase D1 (Homo sapiens) (UniProt Q15139).
T3 sequence (whole entry): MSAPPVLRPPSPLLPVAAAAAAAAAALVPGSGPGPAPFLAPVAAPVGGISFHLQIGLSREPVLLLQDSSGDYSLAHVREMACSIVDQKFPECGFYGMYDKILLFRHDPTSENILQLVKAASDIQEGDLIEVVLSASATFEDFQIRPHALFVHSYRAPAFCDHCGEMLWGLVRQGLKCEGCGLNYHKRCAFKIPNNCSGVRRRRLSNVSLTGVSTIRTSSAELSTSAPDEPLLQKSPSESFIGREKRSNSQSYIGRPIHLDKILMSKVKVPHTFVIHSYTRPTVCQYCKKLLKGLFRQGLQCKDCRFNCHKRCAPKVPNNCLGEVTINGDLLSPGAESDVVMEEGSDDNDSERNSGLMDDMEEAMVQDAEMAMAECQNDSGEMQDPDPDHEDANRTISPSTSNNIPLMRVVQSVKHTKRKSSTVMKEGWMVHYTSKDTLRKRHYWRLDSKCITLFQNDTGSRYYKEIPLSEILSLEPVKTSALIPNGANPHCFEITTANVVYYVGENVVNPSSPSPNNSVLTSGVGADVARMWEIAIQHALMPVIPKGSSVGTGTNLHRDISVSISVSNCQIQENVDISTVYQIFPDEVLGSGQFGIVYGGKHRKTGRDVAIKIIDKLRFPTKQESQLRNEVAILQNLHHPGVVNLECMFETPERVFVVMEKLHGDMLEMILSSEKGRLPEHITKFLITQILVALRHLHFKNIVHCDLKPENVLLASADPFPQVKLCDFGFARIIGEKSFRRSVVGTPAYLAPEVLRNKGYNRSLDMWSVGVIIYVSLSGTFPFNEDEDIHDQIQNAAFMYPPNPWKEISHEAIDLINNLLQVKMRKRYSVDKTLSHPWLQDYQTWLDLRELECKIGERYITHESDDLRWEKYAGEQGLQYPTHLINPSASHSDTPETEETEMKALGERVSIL
The note with it: at 0.1 µM.

For experiment [19], the target named is T3, Serine/threonine-protein kinase D1 (Homo sapiens). The note with it: at 1 µM.
For experiment [20], the target named is T4, Serine/threonine-protein kinase D2 (Homo sapiens) (UniProt Q9BZL6).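 Further: reported percent inhibition values are means, part of the GSK PKIS kinase panel screen.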
T4 sequence (whole entry): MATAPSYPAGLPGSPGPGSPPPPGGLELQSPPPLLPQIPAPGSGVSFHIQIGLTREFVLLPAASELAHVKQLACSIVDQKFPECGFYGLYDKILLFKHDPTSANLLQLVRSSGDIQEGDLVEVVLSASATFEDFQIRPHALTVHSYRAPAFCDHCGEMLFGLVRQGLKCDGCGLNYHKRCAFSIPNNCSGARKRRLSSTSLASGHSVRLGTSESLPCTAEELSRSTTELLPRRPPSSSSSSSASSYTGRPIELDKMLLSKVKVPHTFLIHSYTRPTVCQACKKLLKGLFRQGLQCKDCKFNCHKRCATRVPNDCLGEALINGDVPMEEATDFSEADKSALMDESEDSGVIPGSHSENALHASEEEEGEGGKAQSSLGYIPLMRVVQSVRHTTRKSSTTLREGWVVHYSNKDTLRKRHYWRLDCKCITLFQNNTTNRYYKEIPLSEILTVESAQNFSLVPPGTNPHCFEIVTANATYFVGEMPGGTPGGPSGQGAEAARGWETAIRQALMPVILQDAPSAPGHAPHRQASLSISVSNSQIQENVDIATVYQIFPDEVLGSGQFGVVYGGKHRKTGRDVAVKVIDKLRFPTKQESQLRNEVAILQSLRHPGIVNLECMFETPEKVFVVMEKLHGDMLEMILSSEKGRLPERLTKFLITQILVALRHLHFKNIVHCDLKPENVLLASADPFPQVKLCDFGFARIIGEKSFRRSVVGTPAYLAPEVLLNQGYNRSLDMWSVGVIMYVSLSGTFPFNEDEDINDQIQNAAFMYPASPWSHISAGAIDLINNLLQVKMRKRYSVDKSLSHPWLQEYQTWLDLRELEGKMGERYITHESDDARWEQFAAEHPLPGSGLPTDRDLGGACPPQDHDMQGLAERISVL
The note with it: at 0.1 µM.

For `NS(=O)(=O)c1cccc(-c2cc3ccncc3cc2OCc2ccccc2)c1`, the inhibition is 0.97% in experiment [1]; 1.81% in experiment [2]; 3.34% in [3]; 1.18% in [4]; 1.96% in [5]; -0.33% in experiment [6]. For the same compound, the inhibition amounted to 0.71% in [7]; 2.45% in experiment [8]; 2.7% in [9]; 3.28% in experiment [10]; 4.07% in [11]; 2.51% in [12]. Besides, the inhibition in experiment [13] was 3.39%; in [14], 2.29%; in experiment [15] it was 1.87%; in experiment [16] it was 2.02%; in experiment [17], 2.23%; in [18], 4.25%. The inhibition in experiment [19] worked out at 7.09%; in experiment [20], 5.29%.
With `CN(C)C(=O)O[C@@H]1CN[C@@H](C#Cc2cc3ncnc(Nc4ccc(OCc5cccc(F)c5)c(Cl)c4)c3s2)C1`, the inhibition was 0.77% in [1]; 0.67% in experiment [2]; 1.2% in experiment [3]; 0.33% in experiment [4]; 1.13% in experiment [5]; -1.27% in [6]. Moreover, the inhibition is 2.12% in experiment [7]; 4.86% in experiment [8]; 1.38% in experiment [9]; -1.57% in experiment [10]; -0.54% in experiment [11]; -1.15% in [12]. Moreover, the inhibition in [13] is 0%; in [14], -0.8%; in experiment [15] it was -1.63%; in experiment [16], 0.88%; in [17] it was 0.87%; in experiment [18] it was 0.32%. The inhibition came out at 3.71% in [19] and 0.79% in experiment [20].
Turning to `Nc1nccc(-c2c(-c3ccc(F)cc3)nn3cc(C(F)(F)F)ccc23)n1`, the inhibition in [1] was -0.37%; in experiment [2], 0.74%; in experiment [3], 2.17%; in experiment [4], 0.05%; in [5], 1.25%; in [6], -1.02%. Moreover, the inhibition in experiment [7] was 0.52%; in [8], -1.68%; in [9] it was 1.15%; in [10] it was -1.38%; in [11] it was -0.26%; in experiment [12], -0.75%. The inhibition in experiment [13] was -1.18%; in experiment [14], -0.19%; in experiment [15], -0.16%; in experiment [16], -0.91%; in experiment [17], 2.07%; in experiment [18] it was 0.77%. The inhibition in [19] was determined as 3.05%; in experiment [20], 1.62%.
For `CN(C)CCCn1c(-c2nonc2N)nc2cnccc21`, the inhibition stood at 1.51% in experiment [1]; 2.1% in experiment [2]; 3.18% in experiment [3]; 0.8% in experiment [4]; 3.62% in experiment [5]; 1.86% in experiment [6]. In addition, the inhibition in experiment [7] was 14.5%; in experiment [8], 6.38%; in [9], 10%; in experiment [10], 4.42%; in experiment [11], 4.25%; in [12], 2.62%. The inhibition in experiment [13] amounted to 3.77%; in experiment [14], 2.2%; in experiment [15], 1.32%; in experiment [16], 2.32%; in [17] it was 4.48%; in experiment [18] it was 3.41%. Besides, the inhibition amounted to 7.59% in experiment [19] and 4.15% in experiment [20].
With `Nc1ccc(C#Cc2cncnc2Nc2ccc(OCc3cccc(F)c3)c(Cl)c2)cc1`, the inhibition was -0.28% in experiment [1]; 3.59% in experiment [2]; 2.77% in experiment [3]; 0.42% in [4]; 1.03% in experiment [5]; 1.2% in experiment [6]. In addition, the inhibition in experiment [7] is 2.03%; in experiment [8], 4.79%; in [9], 2.72%; in [10], -0.9%; in [11] it was 1.26%; in experiment [12], 1.82%. For the same compound, the inhibition turned out to be 1.53% in [13]; 1.3% in experiment [14]; 1.13% in experiment [15]; 0.84% in experiment [16]; 0.6% in [17]; 4.09% in experiment [18]. For the same compound, the inhibition turned out to be 3.44% in experiment [19] and 3.76% in experiment [20].
Consider `O=C1Nc2ccccc2/C1=C/Nc1ccc2[nH]c(=O)[nH]c2c1`, for which the inhibition in experiment [1] turned out to be 9.34%; in experiment [2] it was 2.27%; in experiment [3], 4.1%; in experiment [4] it was 0.57%; in experiment [5], 2.34%; in experiment [6], 0.19%. In addition, the inhibition in experiment [7] was found to be 4.33%; in [8], 3.3%; in experiment [9], 3.84%; in experiment [10] it was 2.03%; in [11] it was 4.72%; in experiment [12], 1.72%. The inhibition in experiment [13] came to 0.7%; in experiment [14] it was 2.03%; in [15], 4.75%; in [16] it was 1.79%; in experiment [17], 2.19%; in experiment [18] it was 4.45%. The inhibition was 16.5% in [19] and 5.28% in experiment [20].
